In PubChem BioAssay (NCATS):
Several values for one entry are separate records, joined by “and”; a condition that tells them apart may be missing. Equal entries are not always repeated. Inconclusive results are not listed. The source holds several records for some structures; these can differ, active in one and inactive in another. Activity calls are given as the source filed them. Unless noted, calls follow the shape of the dose curve; as a rule, active = well fitted curve in the direction sought with a large enough effect; inconclusive = small, poorly fitted or top-dose-only effect, or another doubt; inactive = no such curve, though single readings can be large; an effect the other way counts as inactive or inconclusive.

What was measured:
[1] = qHTS profiling of the MIPE4 collection as inhibitors of Plasmodium falciparum (3D7) proliferation (AID 743344; call rule not given here;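 also: scaled between DMSO vehicle wells and 0.29 µM artemisinin as full inhibition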); details: P. falciparum 3D7 in erythrocytes, SYBR Green DNA fluorescence, 72 h; at 28.5 µM unless noted
Summary of the method: (§1)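 Erythrocytes infected with P. falciparum (0.3% parasitemia, 2.5% hematocrit) incubated with compounds 72 h at 37 C, 5% CO2. Lysis with saponin/Triton buffer containing SYBR Green I, overnight at room temperature in the dark; DNA fluorescence (485/535 nm) normalised to 0.29 uM artemisinin and DMSO.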

[2] = qHTS profiling of the MIPE4 collection as inhibitors of Plasmodium falciparum (DD2) proliferation (AID 743345; call rule not given here); details: P. falciparum Dd2 in erythrocytes, SYBR Green DNA, 72 h; at 28.5 µM unless noted
Summary of the method: as §1

[3] = qHTS profiling of the MIPE4 collection as inhibitors of Plasmodium falciparum (DD2) proliferation (Rep 2) (AID 743346; call rule not given here); details: P. falciparum Dd2 in erythrocytes, SYBR Green DNA, 72 h; at 28.5 µM unless noted
Summary of the method: as §1

[4] = High-throughput drug toxicity screening in the BPDCN cell line Gen2.2 (AID 1224824; call rule not given here;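 also: cells exposed to compounds for 48 h before reading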); details: Gen2.2 BPDCN cells; at 45.8 µM (top of the series) unless noted
Summary of the method: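 Gen2.2, 500 cells/well, phenol red-free RPMI/10% FBS/Pen-Strep; 48 h cpd, 37 °C/5% CO2; CTG lum, 15 min RT. Norm: DMSO = 100%, bortezomib 9.2 uM final = 0%.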

[5] = High-throughput drug toxicity screening in the BPDCN cell line Cal-1 (AID 1224825; call rule not given here); details: Cal-1 BPDCN cell viability, qHTS; at 45.8 µM (top of the series) unless noted
Summary of the method: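 Exponentially growing Cal-1 cells, 500 per well in phenol red-free RPMI with 10% FBS, were exposed to compounds for 48 h at 37 °C, 5% CO2. Viability was read by CellTiter-Glo luminescence and normalised to DMSO (100%) and 9.2 uM bortezomib (0%).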

[6] = qHTS assay for measurement of the activity of small molecule inhibitors on Zika virus induced Caspase-3 activity in human iPSC derived neural progenitor cells (hNPCs) (AID 1224857); also: % of control where 0% means no effect; nearly all actives have a fitted effect of over 65% in size
Summary of the method: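 After overnight (16–20 h) culture at 350 cells/well, hNPCs get compound, then ZIKV 2 FFU/cell one hour later. Six hours on, Caspase-Glo 3/7 is added and luminescence measured.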

[7] = qHTS assay for measurement of the activity of small molecule inhibitors on Zika virus induced Caspase-3 activity in human astrocytoma cells (AID 1224859);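 also: plate controls were ZIKV-infected untreated cells for no effect and uninfected cells for full effect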
Summary of the method: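 Inhibition of Zika-induced caspase-3/7 activity: SNB-19 cells, 1 h compound pretreatment, ZIKV 2 FFU/cell for 6 h at 37 C, Caspase-Glo luminescence read-out.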

[8] = qHTS Screen of the MIPE 4.0 Collection Against Ewings Sarcoma (TC71) (AID 1259253); also: nearly all actives have a fitted effect of over 40% in size; also: potency is read from the fitted curve at half-maximal effect
Summary of the method: (§2)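 Measured: ATP luminescence (CellTiter-Glo) 10 min after reagent addition, following 48 h drug treatment. Relative luciferase units converted to percent activity, with no-cell wells as full and DMSO wells as zero inhibition.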

[9] = qHTS Screen of the MIPE 4.0 Collection Against Ewings Sarcoma (EW8) (AID 1259255); also: nearly all actives have a fitted effect of over 35% in size; also: potency is read from the fitted curve at half-maximal effect;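 as to viability: 100% = DMSO-treated cells and 0% = medium-only wells without cells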
Summary of the method: as §2

[10] = qHTS profiling of the MIPE4 collection as inhibitors of Plasmodium falciparum (HB3) proliferation (AID 743347; call rule not given here;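 also: plate controls were DMSO vehicle wells for no effect and artemisinin wells for full effect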); details: P. falciparum HB3 in erythrocytes, SYBR Green DNA, 72 h; at 28.5 µM unless noted
Summary of the method: as §1

[11] = qHTS Screen of the MIPE 4.0 Collection Against Ewings Sarcoma (TC32) (AID 1259256); also: nearly all actives have a fitted effect of over 45% in size; also: potency is read from the fitted curve at half-maximal effect
Summary of the method: as §2

[12] = qHTS assay to identify small molecule inhibitors of chordoma cells - UCH-2 (AID 1259356); also: % is scaled to controls: 0 for no effect and ±100 for the full control effect
[13] = P-glycoprotein substrates identified in KB-3-1 adenocarcinoma cell line, qHTS therapeutic library screen (AID 1346986); also: nearly all actives have a fitted effect of over 60% in size
Summary of the method: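 Resistance attributable to P-gp was assessed by comparing AC50 in KB-8-5-11 with parental KB-3-1 and by tariquidar reversal. Cells were exposed 72 h and viability read by CellTiter-Glo.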

[14] = P-glycoprotein substrates identified in KB-8-5-11 adenocarcinoma cell line, qHTS therapeutic library screen (AID 1346987); also: nearly all actives have a fitted effect of over 65% in size; also: potency is read from the fitted curve at half-maximal effect
Summary of the method: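 Steps: plate 500 KB-8-5-11 cells/well in DMEM + 10% FCS (colchicine removed); pin compounds in dose-response; incubate 72 h, 37 degree C, 5% CO2; add CellTiter-Glo, 5 min; read luminescence.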

[15] = Identifying Small Molecule Inhibitors of Pancreatic Cancer Stem Cells (SN12C, Adherent) (AID 1259358);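 also: potency is read from the fitted curve at half-maximal effect; cell survival measured after 48 h of compound exposure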
Summary of the method: (§3)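 After a 4 h attachment period, compounds were pinned into wells and cultures held 48 h under standard incubator conditions. Viability was then measured as CellTiter-Glo luminescence following 10 min at room temperature.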

[16] = Identifying Small Molecule Inhibitors of Pancreatic Cancer Stem Cells (Panc1, Spheroid) (AID 1259359); details: Panc1 spheroid cancer stem cell viability;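 also: potency is read from the fitted curve at half-maximal effect; compound exposure lasted 48 h before reading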
Summary of the method: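 Adherent (2D) versus sphere (3D) formats; spheres generated 14 d in SCM beforehand. Compound transferred by pin tool after 4 h, 48 h incubation, CellTiter-Glo endpoint.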

[17] = Identifying Small Molecule Inhibitors of Pancreatic Cancer Stem Cells (A278, Adherent) (AID 1259361); also: nearly all actives have a fitted effect of over 35% in size
Summary of the method: as §3

[18] = Identifying Small Molecule Inhibitors of Pancreatic Cancer Stem Cells (Panc1, Adherent) (AID 1259362); details: Potency: viability; also: potency is read from the fitted curve at half-maximal effect
Summary of the method: as §3

SMILES	parasite growth, % of DMSO control [1]	parasite growth remaining, % of DMSO control (lower = more inhibition) [2]	parasite growth, % of control (lower = inhibition) [3]	cell viability, % of control (lower = more cytotoxic) [4]	viability (% of control) [5]	Potency [6]	Potency [7]	Potency [8]	Potency [9]	growth, % of control [10]	Potency [11]	outcome [12]	Potency [13]	Potency [14]	Potency [15]	Potency [16]	IC50 (viability decrease) [17]	Potency [18]
NC[C@@H]1O[C@@H](O[C@H]2[C@@H](O)[C@H](O[C@@H]3[C@@H](O)[C@@H](N)C[C@H](N)[C@H]3O[C@H]3O[C@H](CN)[C@@H](O)[C@@H](O)[C@H]3N)O[C@H]2CO)[C@H](N)[C@@H](O)[C@@H]1O	88%	92.7%	90%	134%	147%	inactive	inactive	inactive	inactive	–	–	–	–	–	–	–	–	–
Cc1ccc(/C=N/NC(=O)c2ccccc2Oc2ccccc2)o1	–	103%	120%	76%	18.6%	inactive	inactive	20.9 µM (active)	–	92%	inactive	–	–	–	–	–	–	–
CCOC(=O)O[C@]1(C(=O)OCCl)CC[C@@H]2[C@H]3CCC4=CC(=O)C=C[C@]4(C)[C@@H]3[C@@H](O)C[C@@]21C	48.2%	86.4%	44.6%	84.3%	77.6%	inactive	inactive	inactive	–	68.7%	–	inactive	inactive	inactive	–	–	–	–
CC1(C)CCC(CN2CCN(c3ccc(C(=O)NS(=O)(=O)c4ccc(NCC5CCOCC5)c([N+](=O)[O-])c4)c(Oc4cnc5[nH]ccc5c4)c3)CC2)=C(c2ccc(Cl)cc2)C1	18.2%	–	24.1%	37.9%	24.1%	inactive	inactive	23.5 µM (active)	–	6.5%	–	–	–	inactive	–	–	–	–
CC#CCn1c(N2CCC[C@@H](N)C2)nc2c1c(=O)n(Cc1nc(C)c3ccccc3n1)c(=O)n2C	58%	22.5%	22.9%	159%	101%	inactive	inactive	26.4 µM (active)	–	88.9%	–	–	–	inactive	–	–	–	–
COc1ccc2c3c1OC1C[C@@H](O)C=C[C@@]31CCN(C)C2 (some centres undefined)	–	–	–	113%	96.5%	inactive	inactive	20.9 µM (active)	–	69.6%	–	–	–	inactive	–	–	–	–
COc1cccc([C@@H](C)NCCCc2ccccc2Cl)c1	6.27%	78.7%	13.3%	172%	66.2%	inactive	inactive	–	inactive	7.8%	inactive	–	inactive	inactive	–	–	–	–
C[C@]12CCC3c4ccc(O)cc4CCC3C1CCC2=O (some centres undefined)	–	75.4%	54.3%	54%	62.5%	inactive	inactive	14.8 µM (active)	–	66.9%	6.62 µM (active)	–	–	inactive	–	–	–	–
COc1cc(N2CCC(N3CCN(C)CC3)CC2)ccc1Nc1ncc(Cl)c(Nc2ccccc2S(=O)(=O)C(C)C)n1	3.8%	7.75%	5.51%	5.5%	2.84%	inactive	inactive	inactive	–	7.64%	–	–	–	0.651 µM (active)	18.7 µM (active)	0.418 µM (active)	6.62 µM (active)	–
COc1cc2ncnc(-n3nc(-c4ccccn4)nc3N)c2cc1OC	15.5%	–	11.1%	59.8%	46.1%	inactive	inactive	18.7 µM (active)	–	6.36%	18.7 µM (active)	–	inactive	inactive and 10 µM (active)	5.9 µM (active)	–	3.32 µM (active)	18.7 µM (active)
CC[C@H]1OC(=O)[C@H](C)[C@@H](O[C@H]2C[C@@](C)(OC)[C@@H](O)[C@H](C)O2)[C@H](C)[C@@H](O[C@@H]2O[C@H](C)C[C@H](N(C)C)[C@@H]2O)[C@](C)(O)C[C@@H](C)CN(C)[C@H](C)[C@@H](O)[C@]1(C)O	33.2%	–	14%	184%	120%	inactive	inactive	–	16.6 µM (active)	59%	13.2 µM (active)	–	inactive	inactive	–	–	–	–
CCOC(=O)C1=C(N)Oc2ccc(Br)cc2C1C(C#N)C(=O)OCC (centres undefined)	91.3%	95.8%	93.2%	3.23%	9.05%	inactive	inactive	23.5 µM (active)	–	107%	37.2 µM (active)	–	inactive	inactive	–	–	–	–
CC=C(C)C(=O)O[C@H]1C(C)=C[C@]23C(=O)[C@@H](C=C(CO)[C@@H](O)[C@]12O)[C@H]1[C@@H](C[C@H]3C)C1(C)C	18.7%	–	28.1%	38.4%	12.7%	inactive	inactive	8.33 µM (active)	–	21%	–	–	–	–	–	–	–	–
COc1ccc(-c2oc3c(CC=C(C)C)c(OC4O[C@H](CO)[C@@H](O)[C@H](O)[C@@H]4O)cc(O)c3c(=O)c2OC2O[C@@H](C)[C@H](O)[C@@H](O)[C@@H]2O)cc1 (some centres undefined)	–	5.99%	36.2%	68.1%	102%	inactive	inactive	26.4 µM (active)	–	11.3%	26.4 µM (active)	–	–	23.5 µM (active)	–	–	–	–
CC(C)(Cc1ccc2ccccc2c1)NC[C@@H](O)COc1cccc(Cl)c1C#N	89.9%	98.5%	59.5%	123%	12.4%	inactive	inactive	16.6 µM (active)	–	92%	14.8 µM (active)	–	–	inactive	–	–	–	–
Cc1c(O)cccc1C(=O)N[C@@H](CSc1ccccc1)[C@H](O)CN1C[C@H]2CCCC[C@@H]2C[C@@H]1C(=O)NC(C)(C)C	10.1%	36%	37.7%	66.8%	4.13%	inactive	inactive	20.9 µM (active)	23.5 µM (active)	15.7%	–	–	–	–	–	–	–	–
Nc1ncnc2ccccc12	84.9%	98.4%	82.3%	145%	100%	inactive	inactive	–	inactive	77%	inactive	–	inactive	inactive	–	–	–	–
